The text below walks through data of the supplement of paper PMC3342239.

Where a name gives a salt, the structure may show the parent alone.

The subject of the first experiment is Saccharomyces cerevisiae. As to the kind of experiment: fraction of cells in G1 phase (DNA content, flow cytometry); higher = more cells with unreplicated DNA (G1 delay). Particulars: temperature: 30 C; YPD; BY4741 PDR5+ SNQ2+; drug added to: actively dividing cells; 4.33 h. On the procedure: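 S. cerevisiae cultures in YPD at 30°C were treated with each drug of the Enzo FDA-approved library at 20 µg/ml (final µM given per drug). Cells were fixed after 6–7 h (S1) or 6 h (S2), or after 4.33 h for BY4741 (S3), then stained with SYTOX Green. %G1 is the Dean-Jett-Fox G1 peak area divided by the G1+G2/M peak areas, written as a fraction and averaged over at least two independent experiments. DMSO reference: mean ~0.49; >0.60 is called High G1 and <0.3876 Low G1. Scale: lower means mitotic delay.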
Consider `COC(=O)[C@H](c1ccccc1Cl)N1CCc2sccc2C1` [Clopidogrel sulfate] (62.1449 µM), for which the “fraction of cells in G1 phase” value came to 0.459.
With `CC(C)C(=O)c1c(C(C)C)nn2ccccc12` [Ibudilast] (86.8386 µM), the “fraction of cells in G1 phase” value amounted to 0.462.
Turning to `CCc1nn(CCCN2CCN(c3cccc(Cl)c3)CC2)c(=O)n1CCOc1ccccc1` [Nefazodone] (42.5515 µM), the “fraction of cells in G1 phase” value stood at 0.422.
As to `CN1CCN(C2=Nc3cc(Cl)ccc3Nc3ccccc32)CC1` [Clozapine] (61.1935 µM), the “fraction of cells in G1 phase” value turned out to be 0.437.

The experiment is the same for the next values; noted with them: temperature: 30 C; YPD; JTY2953 pdr5 snq2 (sensitized); drug added to: actively dividing cells; 6 h.
Consider `O=C1Nc2ccc(Cl)cc2[C@@](C#CC2CC2)(C(F)(F)F)O1` [Efavirenz] (63.355 µM), for which the “fraction of cells in G1 phase” value turned out to be 0.4.
`CCOC(=O)C1=C(C)NC(C)=C(C(=O)OC)C1c1cccc(Cl)c1Cl` (stereo not given) [Felodipine] (52.0478 µM): the “fraction of cells in G1 phase” value was 0.609.
As for `COC(=O)[C@H](c1ccccc1Cl)N1CCc2sccc2C1` [Clopidogrel sulfate] (62.1449 µM), the “fraction of cells in G1 phase” value turned out to be 0.719.
Turning to `CC(C)C(=O)c1c(C(C)C)nn2ccccc12` [Ibudilast] (86.8386 µM), the “fraction of cells in G1 phase” value is 0.698.
On to `CCc1nn(CCCN2CCN(c3cccc(Cl)c3)CC2)c(=O)n1CCOc1ccccc1` [Nefazodone] (42.5515 µM), for which the “fraction of cells in G1 phase” value was determined as 0.688.
Same read-out and setting: with `COC(=O)C1=C(C)NC(C)=C(C(=O)OCCCN2CCC(c3ccccc3)(c3ccccc3)CC2)[C@H]1c1cccc([N+](=O)[O-])c1` [Niguldipine HCl] (30.9502 µM) the figure was 0.389.

The experiment is the same for the next values; noted with them: temperature: 30 C; YPD; JTY2953 pdr5 snq2 (sensitized); drug added to: cultures diluted from stationary phase; 6-7 h.
Regarding `O=C1Nc2ccc(Cl)cc2[C@@](C#CC2CC2)(C(F)(F)F)O1` [Efavirenz] (63.355 µM), the “fraction of cells in G1 phase” value was found to be 0.879.
In the case of `Cc1nccn1CC1CCc2c(c3ccccc3n2C)C1=O` (stereo not given) [Ondansetron] (68.1729 µM), the “fraction of cells in G1 phase” value was found to be 0.463.
Still for that read-out and setting: the value for `CS(=O)(=O)c1ccc([C@H](O)[C@@H](COC(=O)CN)NC(=O)C(Cl)Cl)cc1` [Thiamphenicol glycinate] (48.3934 µM) was 0.478.
On the same count and under the same terms, with `C=C(CC)C(=O)c1ccc(OCC(=O)O)c(Cl)c1Cl` [Ethacrynic acid] (65.9752 µM) the figure was 0.513.
Consider `CCCCC1C(=O)N(c2ccccc2)N(c2ccccc2)C1=O` [Phenylbutazone] (64.8543 µM), for which the “fraction of cells in G1 phase” value turned out to be 0.499.
`Cc1cnc(C(=O)NCCc2ccc(S(=O)(=O)NC(=O)NC3CCCCC3)cc2)cn1` [Glipizide] (44.8889 µM): the “fraction of cells in G1 phase” value came out at 0.577.
The same measure, in the same setting: the value for `COc1cc2nc(N3CCN(C(=O)c4ccco4)CC3)nc(N)c2cc1OC` [Prazosin HCl] (47.6417 µM) was 0.487.
On to `CCN(CC)CC(=O)Nc1c(C)cccc1C` [Lidocaine] (73.8552 µM), for which the “fraction of cells in G1 phase” value turned out to be 0.499.
In the case of `CC(=O)Oc1ccccc1C(=O)O` [Acetylsalicylic acid] (111.011 µM), the “fraction of cells in G1 phase” value was 0.49.
For the molecule `CO[C@@H]1[C@H](OC(=O)/C=C/C=C/C=C/C=C/C(=O)O)CC[C@]2(CO2)[C@H]1[C@@]1(C)O[C@@H]1CC=C(C)C` [Fumagillin] (43.6151 µM), the “fraction of cells in G1 phase” value was determined as 0.518.
Consider `CC[N+](CC)(CC)CCOc1cccc(OCC[N+](CC)(CC)CC)c1OCC[N+](CC)(CC)CC` [Gallamine triethiodide] (39.1519 µM), for which the “fraction of cells in G1 phase” value was 0.516.
Turning to `CC(=O)O[C@@]12CO[C@@H]1C[C@H](O)[C@@]1(C)C(=O)[C@H](O)C3=C(C)[C@@H](OC(=O)[C@H](O)[C@@H](NC(=O)OC(C)(C)C)c4ccccc4)C[C@@](O)([C@@H](OC(=O)c4ccccc4)[C@H]21)C3(C)C` [Docetaxil] (24.7555 µM), the “fraction of cells in G1 phase” value was 0.507.
Regarding `CCOC(=O)[N-]c1c[n+](N2CCOCC2)no1` [Molsidomine] (82.564 µM), the “fraction of cells in G1 phase” value came to 0.543.
On the same count and under the same terms, the value for `COC(=O)c1ccccc1O` [Methyl salicylate] (131.448 µM) was 0.513.
Regarding `Cn1cnc([N+](=O)[O-])c1Sc1ncnc2[nH]cnc12` [Azathioprine] (72.1241 µM), the “fraction of cells in G1 phase” value is 0.465.
The same measure, in the same setting: the value for `CCOC(=O)C1=C(C)NC(C)=C(C(=O)OC)C1c1cccc(Cl)c1Cl` (stereo not given) [Felodipine] (52.0478 µM) was 0.683; that for `CCN(CC)CCCC(C)Nc1c2ccc(Cl)cc2nc2ccc(OC)cc12` (stereo not given) [Quinacrine 2HCl dihydrate] (50.004 µM) was 0.529.
Regarding `COC(=O)[C@H](c1ccccc1Cl)N1CCc2sccc2C1` [Clopidogrel sulfate] (62.1449 µM), the “fraction of cells in G1 phase” value was 0.642.
The same measure, in the same setting: the value for `CN(C)CCCN1c2ccccc2CCc2ccccc21` [Imipramine HCl] (71.3225 µM) was 0.524.
As to `CC(C)C(=O)c1c(C(C)C)nn2ccccc12` [Ibudilast] (86.8386 µM), the “fraction of cells in G1 phase” value is 0.604.
For `C#C[C@]1(O)CC[C@H]2[C@@H]3CCC4=CC(=O)CC[C@@H]4[C@H]3CC[C@@]21C` [Norethindrone] (67.0176 µM), the “fraction of cells in G1 phase” value stood at 0.552.
For `COc1ccccc1Oc1c(NS(=O)(=O)c2ccc(C(C)(C)C)cc2)nc(-c2ncccn2)nc1OCCO` [Bosentan] (36.2564 µM), the “fraction of cells in G1 phase” value turned out to be 0.497.
On the same count and under the same terms, the value for `CO[C@@H]1[C@@H](OC(N)=O)[C@@H](O)[C@H](Oc2ccc3c(O)c(NC(=O)c4ccc(O)c(CC=C(C)C)c4)c(=O)oc3c2C)OC1(C)C` [Novobiocin Na] (32.6456 µM) was 0.513; that for `CCOc1ccccc1OCCN[C@H](C)Cc1ccc(OC)c(S(N)(=O)=O)c1` [Tamsulosin HCl] (48.9571 µM) was 0.507; that for `CCc1nn(CCCN2CCN(c3cccc(Cl)c3)CC2)c(=O)n1CCOc1ccccc1` [Nefazodone] (42.5515 µM) was 0.721.
`CCN1CCC[C@H]1CNC(=O)c1cc(S(N)(=O)=O)ccc1OC` [Sulpiride s (-)] (58.5768 µM): the “fraction of cells in G1 phase” value stood at 0.482.
The same measure, in the same setting: the value for `CC1=C(/C=C/C(C)=C/C=C/C(C)=C/C=C/C=C(C)/C=C/C=C(C)/C=C/C2=C(C)C(=O)CCC2(C)C)C(C)(C)CCC1=O` [Canthaxanthin] (35.4071 µM) was 0.527; that for `COC(=O)C1=C(C)NC(C)=C(C(=O)OCCCN2CCC(c3ccccc3)(c3ccccc3)CC2)[C@H]1c1cccc([N+](=O)[O-])c1` [Niguldipine HCl] (30.9502 µM) was 0.684.
Take `COc1ccccc1OCC(O)CO` (stereo not given) [Guaifenesin] (100.898 µM): the “fraction of cells in G1 phase” value is 0.463.
The same measure, in the same setting: with `CN1CCN(C2=Nc3cc(Cl)ccc3Nc3ccccc32)CC1` [Clozapine] (61.1935 µM) the figure was 0.319.
